The results in this text go back to PubChem BioAssay AID1631 (National Center for Advancing Translational Sciences (NCATS), 2009).

SMILES strings stand for the structures. The whole screen tested about 260,000 compounds, of which about 890 (0.34%) were called active. Entries that show only a call come without a potency. Another 1% or so got no clear call; they are omitted. For the sample, actives were picked, then their nearest neighbours and some compounds at random. A number with no mark means an inactive call. Calls follow the shape of the dose curve; as a rule, active = well fitted activation curve with a large enough effect; inconclusive = small, poorly fitted or top-dose-only effect; inactive = no such curve, though single readings can be large or run the other way.
Potency is read from the fitted curve at half-maximal effect.

The target in this experiment is Pyruvate kinase PKM (Homo sapiens) (UniProt P14618). The experiment can be described thus: qHTS Assay for Activators of Human Muscle isoform 2 Pyruvate Kinase. Also: nearly all actives have a fitted effect of over 55% in size. Conditions: purified PKM2, Kinase-Glo ATP luminescence; Potency: activation; series mostly up to 57.5 µM. The method, boiled down: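 Purified hPK-M2 (>95%) run at intermediate activity with 0.1 mM ADP and 0.5 mM PEP in 50 mM imidazole pH 7.2, KCl, MgCl2; 1 h room temperature. ATP formed read by Kinase-Glo luminescence; normalized to uninhibited and no-enzyme controls.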
Pyruvate kinase PKM (Homo sapiens), sequence (P14618 whole entry, looked up, canonical isoform): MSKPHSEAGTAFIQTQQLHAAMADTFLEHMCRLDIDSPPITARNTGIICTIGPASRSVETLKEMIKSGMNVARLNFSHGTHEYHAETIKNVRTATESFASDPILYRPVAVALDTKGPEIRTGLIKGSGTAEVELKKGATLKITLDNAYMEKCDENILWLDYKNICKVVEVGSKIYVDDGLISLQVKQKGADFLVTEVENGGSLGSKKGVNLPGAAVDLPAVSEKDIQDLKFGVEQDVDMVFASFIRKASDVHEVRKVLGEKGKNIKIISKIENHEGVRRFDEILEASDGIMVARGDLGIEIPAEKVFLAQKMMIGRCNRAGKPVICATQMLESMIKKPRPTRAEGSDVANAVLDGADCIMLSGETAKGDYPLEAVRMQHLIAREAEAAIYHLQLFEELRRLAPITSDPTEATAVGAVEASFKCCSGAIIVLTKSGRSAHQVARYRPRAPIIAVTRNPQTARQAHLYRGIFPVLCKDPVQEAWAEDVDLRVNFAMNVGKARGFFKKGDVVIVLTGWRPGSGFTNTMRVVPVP
Turning to `CC(=O)OCCN(CCCn1c(-c2ccncc2)nc2ccccc21)c1nc(-c2ccc(C)cc2)cs1`, the Potency entry is “inactive”.

As for `O=C(CNC(=O)c1ccc(F)cc1)c1ccccc1`, the activation was 0.121% [at 11.5 µM, 0% is enzyme alone, no compound].

As to `CCS(=O)(=O)Nc1ccc(C2=NN(C(C)=O)C(c3cccs3)C2)cc1` (configuration not stated), the Potency was 4.47 µM (active).

In the case of `CC1CCCCC1NC(=O)CCS(=O)(=O)c1ccc2c(c1)NC(=O)CO2` (configuration not stated), the activation is 0.549% [at 0.46 µM, 0% is enzyme alone, no compound].

On to `CCC(=O)Nc1c(S(=O)(=O)c2ccccc2)c2nc3ccccc3nc2n1Cc1ccccc1`, for which the Potency result was “inactive”.

With `COc1ccccc1N1CCN(C(=O)CCS(=O)(=O)c2ccc3c(c2)NC(=O)C(C)S3)CC1` (configuration not stated), the Potency result is “inactive”.

In the case of `CC(=O)c1cc(C#N)c(SCC(=O)Nc2nccs2)nc1C`, the Potency was 1 µM (active).

Turning to `COc1ccc(C2=NN(C(C)=O)C(c3ccccc3)C2)cc1` (configuration not stated), the Potency result is “inactive”.

Turning to `CC(C)(C)NC(=O)Cn1nnc(-c2ccccc2Cl)n1`, the Potency entry is “inactive”.

For `COc1ccccc1-c1nnc(SCC(=O)Nc2cc(C)on2)o1`, the Potency result is “inactive”.

Regarding `O=C(C1CCC(=O)N(C2CC2)C1)N1CCN(c2ccc(Cl)cc2)CC1` (configuration not stated), the Potency entry was “inactive”.

As to `CC(=O)Nc1cccc(Nc2nc(-c3cccs3)nc3ccccc23)c1`, the Potency entry is “inactive”.

Take `CC(=O)c1cc2c(cc1NC(=O)Cn1nc(-c3ccc(F)cc3)ccc1=O)OCO2`: the Potency result was “inactive”.

Consider `O=C(c1cc(C(=O)N2CCN(c3ccc(F)cc3)CC2)cc([N+](=O)[O-])c1)N1CCN(c2ccc(F)cc2)CC1`, for which the Potency entry was “inactive”.

As for `Cc1nc(SCC(=O)Nc2cc(C)on2)c2c(C)c(C)sc2n1`, the Potency entry was “inactive”.

`CNC(=O)COc1ccc(S(=O)(=O)Nc2ccccc2)cc1`: the Potency is 10 µM (active).

Regarding `C/C=C(/C)C(=O)Nc1cccc(C2=NOC3(C2)C[C@@H](C(N)=O)N(C(=O)C2(C)CC2)C3)c1` (some centres not stated), the Potency entry was “inactive”.

Regarding `O=c1c2ccccc2nc(CSc2nnnn2-c2ccccc2)n1-c1ccccc1`, the Potency entry is “inactive”.

Turning to `CN(CC1CCCO1)S(=O)(=O)c1ccc(C(=O)Nc2ccc([N+](=O)[O-])cc2)cc1` (configuration not stated), the Potency entry was “inactive”.

Consider `Cc1cc(S(=O)(=O)NCc2ccccn2)c(Cl)cc1Cl`, for which the activation is -2.1% [at 11.5 µM, 0% is enzyme alone, no compound].

As for `CC(C)c1ccc(S(=O)(=O)N2CCN(C(=O)c3ccc(N4CCCC4)c([N+](=O)[O-])c3)CC2)cc1`, the Potency result was “inactive”.

Turning to `CCN(CC)CCn1c(N)c(S(=O)(=O)c2ccccc2)c2nc3ccccc3nc21`, the Potency result is “inactive”.

With `COCc1cc(=O)n2[nH]c(C)c(-c3ccccc3)c2n1`, the activation was -8.06% [at 11.5 µM, 0% is enzyme alone, no compound].

Take `CCCn1c(C2CCCN2c2nc(-c3ccc(C)cc3)cs2)nc2cc(Cl)c(N3CCCCC3)cc21` (configuration not stated): the Potency entry is “inactive”.

`Cc1cc2c(cc1S(=O)(=O)NCc1ccc(Cl)cc1)OCC(=O)N2`: the Potency entry was “inactive”.

`COc1cc(NC(=O)C2=CC(c3ccc(C)cc3)=NS(=O)(=O)N2C)cc(OC)c1OC`: the Potency result is “inactive”.

Turning to `CCOc1cc(/C=N/Nc2cc(C)nc3ccc(C)cc23)ccc1O`, the Potency entry is “inactive”.

For the compound `Oc1ccc(C2Nc3cccc4cccc(c34)N2)cc1`, the Potency entry is “inactive”.

With `CCOC(=O)c1ccc(NC(=O)Cc2cccs2)cc1`, the Potency result was “inactive”.

Turning to `COC(=O)c1[nH]c2cccc(C)c2c1NC(=O)CN1CCCc2ccccc21`, the Potency result is “inactive”.

With `CC(=O)N1CCc2c(sc(NC(=O)CCS(=O)(=O)c3ccccc3)c2C#N)C1`, the Potency entry was “inactive”.

Consider `NS(=O)(=O)c1cccc(NC(=O)CN2CCCc3ccccc32)c1`, for which the Potency entry was “inactive”.
